The values that follow come from PubChem BioAssay.

SMILES strings stand for the structures. Activity calls are given as the source filed them.

Test [1] in a line: small molecules captured by biotinylated probe aFSTL3 – biochemical, small-molecule microarray, fluorescence 635/667, stem cell growth factor project, primary screen (AID 1064).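 Note: measures binding of the biotinylated anti-FSTL3 antibody to printed compounds.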 The note with it: higher = more signal.
Test [2] is described as follows: binders from COS7 lysate, DM2A8 probe, primary screen, torsin A project, cell lysate, small-molecule microarray, fluorescence 635/667 (AID 1065). The note with it: higher = more signal, COS7 lysate expressing mutant human TOR1A.
Test [3] can be described thus: small molecules captured by biotinylated probe aFGF2 – biochemical, small-molecule microarray, fluorescence 635/667, stem cell growth factor project, primary screen (AID 1067).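 Note: measures binding of biotinylated aFGF2 protein to printed compounds on slides; z-score merges feature fluorescence and signal-to-noise across triplicate slides.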 The note with it: higher = more signal.
Test [4] in a line: small molecules captured by biotinylated probe aFGF10 – biochemical, small-molecule microarray, fluorescence 635/667, stem cell growth factor project, primary screen (AID 1071).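 Note: score merges 667 nm spot intensity and signal to noise from triplicate slides.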 The note with it: higher = more signal.
The target of test [5] is Neurogenic locus notch homolog protein 2 (Homo sapiens) (UniProt Q04721). Description: small molecules binding Notch2 protein – biochemical, small-molecule microarray, 635 nm fluorescence, stem cell growth factors, primary screen (AID 1073). Conditions: higher = more signal.
In test [6] the target is Pro-neuregulin-1, membrane-bound isoform (Homo sapiens) (UniProt Q02297). Description: small molecules binding neuregulin-1 protein – biochemical, small-molecule microarray, fluorescence 635/667, psychiatric disease protein project, primary screen (AID 1075).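 Note: score combines 667 nm spot fluorescence with signal to noise.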 The note with it: NRG1 binding, 635 nm fluorescence, higher = more signal.
Sequence of Pro-neuregulin-1, membrane-bound isoform (Homo sapiens) (Q02297 whole entry, looked up, the tested form may be a part, canonical isoform): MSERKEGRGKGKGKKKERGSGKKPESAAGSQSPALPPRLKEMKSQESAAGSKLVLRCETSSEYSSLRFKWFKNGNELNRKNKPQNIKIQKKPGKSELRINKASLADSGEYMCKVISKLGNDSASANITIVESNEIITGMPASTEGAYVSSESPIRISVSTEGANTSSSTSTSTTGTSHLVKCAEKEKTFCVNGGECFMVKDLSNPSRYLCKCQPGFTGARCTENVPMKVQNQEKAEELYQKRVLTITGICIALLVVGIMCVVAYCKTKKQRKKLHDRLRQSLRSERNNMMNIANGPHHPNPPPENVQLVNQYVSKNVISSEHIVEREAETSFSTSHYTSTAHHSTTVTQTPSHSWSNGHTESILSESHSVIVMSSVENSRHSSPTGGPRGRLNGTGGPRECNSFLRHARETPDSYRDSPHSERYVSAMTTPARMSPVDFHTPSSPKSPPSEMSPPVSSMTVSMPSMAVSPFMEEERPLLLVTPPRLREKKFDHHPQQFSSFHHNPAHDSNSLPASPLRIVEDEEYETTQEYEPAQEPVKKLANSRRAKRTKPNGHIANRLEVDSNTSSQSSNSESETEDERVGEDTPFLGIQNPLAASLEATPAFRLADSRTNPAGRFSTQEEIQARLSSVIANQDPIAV
Test [7] concerns Neuregulin-1 EGF-like domain. The test is described as follows: small molecules binding NRG1 EGF domain – biochemical, small-molecule microarray, 635 nm fluorescence, primary screen (AID 1081).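 Note: binding of the protein to compounds printed on small-molecule microarray slides.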 The note with it: higher = more signal.
A short description of test [8]: FRG1 expression reporter modulators in myotubes – cell-based, C2C12 myotubes, firefly/Renilla luciferase, luminescence, FRG1 inhibition for FSHD, primary screen (AID 1084). The note with it: FRG1 promoter luciferase, higher = more signal, called active from +8 up or from −8 down.
Test [9] can be described thus: small molecules captured by biotinylated probe aFST – biochemical, small-molecule microarray, fluorescence 635/667, stem cell growth factor project, primary screen (AID 1086).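 Note: score merges 667 nm fluorescence with signal-to-noise of each printed compound spot.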 The note with it: higher = more signal.
Test [10] in a line: binders of probe aHhip on microarray, primary screen, stem cell growth factor project, biochemical, small-molecule microarray, fluorescence 635/667 (AID 1087).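 Note: score merges spot fluorescence at 667nm with spot signal to noise ratio.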 The note with it: higher = more signal.
Test [11] concerns PRMT1 (protein arginine N-methyltransferase 1). Description: small molecules binding arginine methyltransferase PRMT1 – biochemical, small-molecule microarray, 635 nm fluorescence, primary screen (AID 1088).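 Note: binding of Prmt1 protein to compounds spotted on small-molecule microarray slides.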 Conditions: higher = more signal.
Test [12] can be described thus: growth effects on S. cerevisiae YJM789 – YJM789 clinical isolate, OD600, 24 h, basal, primary screen (AID 1089).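 Note: growth of clinical yeast isolate S. cerevisiae YJM 789 seeded 1000 cells per well; test concentration not given here.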 The note with it: higher = more signal, called active from +8 up or from −8 down.
Test [13] is described as follows: S. pombe growth modifiers, basal conditions – strain 972, OD600, 24 h, no modulator, primary screen (AID 1090).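 Note: basal condition with compound alone and no growth modifier present; test concentration not given here.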 Conditions: S. pombe 972 growth, higher = more signal, called active from +8 up or from −8 down.
Test [14] is described as follows: budding yeast growth modifiers under rapamycin – strain BY4716, OD600, 96 h, primary screen (AID 1091). Note: test concentration not given here. The note with it: S. cerevisiae BY4716 + rapamycin, higher = more signal, called active from +8 up or from −8 down.
Test [15] addresses Torsin-1A-interacting protein 2 (Homo sapiens) (UniProt Q8NFQ8). The test is described as follows: small molecules binding lysate-expressed LULL1 – cell lysate, human LULL1 lysate, 635/667 nm fluorescence, primary screen (AID 1092).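 Note: score merges per-feature 667 nm fluorescence with signal-to-noise.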 Conditions: small-molecule microarray, hLULL1 lysate binding, 635 nm fluorescence; higher = more signal.
The nature of test [16]: optical density change of DRC41 E. coli – strain DRC41, OD650, 24 h, E. coli filamentation project, primary screen (AID 1093).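 Note: MC1000 strain lacking acrAB efflux and sulA so SOS filamentation is blocked; test concentration not given here.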 Conditions: E. coli DRC41 growth, higher = more signal, called active from +8 up or from −8 down.
Test [17] can be described thus: probe aLefty2 binding to arrayed compounds – biochemical, biotinylated probe, 635/667 nm fluorescence, primary screen (AID 1094).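 Note: score merges spot fluorescence near 667 nm with spot signal-to-noise ratio.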 Conditions: small-molecule microarray, higher = more signal.
The subject of test [18] is Noggin (protein binding on small-molecule microarray). Description: small molecules binding Noggin protein – biochemical, 635/667 nm fluorescence, primary screen (AID 1095).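 Note: score merges 667 nm feature fluorescence with signal to noise over triplicate slides.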 Conditions: 635 nm fluorescence, higher = more signal.
Test [19] has as its target Neurogenic locus notch homolog protein 3 (Homo sapiens) (UniProt Q9UM47). Description: small molecules binding NOTCH3 protein – biochemical, 635/667 nm fluorescence, primary screen (AID 1096). The note with it: small-molecule microarray, 635 nm fluorescence, higher = more signal.
Test [20] can be described thus: probe aEGFR binding to arrayed compounds – biochemical, biotinylated probe, 635/667 nm fluorescence, primary screen (AID 1097).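 Note: probe is a biotinylated anti-EGFR antibody binding compounds printed on slides; score combines fluorescence near 667 nm and signal to noise of each spot.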 The note with it: small-molecule microarray, higher = more signal.

Sequence of Neurogenic locus notch homolog protein 3 (Homo sapiens) (Q9UM47 whole entry, looked up): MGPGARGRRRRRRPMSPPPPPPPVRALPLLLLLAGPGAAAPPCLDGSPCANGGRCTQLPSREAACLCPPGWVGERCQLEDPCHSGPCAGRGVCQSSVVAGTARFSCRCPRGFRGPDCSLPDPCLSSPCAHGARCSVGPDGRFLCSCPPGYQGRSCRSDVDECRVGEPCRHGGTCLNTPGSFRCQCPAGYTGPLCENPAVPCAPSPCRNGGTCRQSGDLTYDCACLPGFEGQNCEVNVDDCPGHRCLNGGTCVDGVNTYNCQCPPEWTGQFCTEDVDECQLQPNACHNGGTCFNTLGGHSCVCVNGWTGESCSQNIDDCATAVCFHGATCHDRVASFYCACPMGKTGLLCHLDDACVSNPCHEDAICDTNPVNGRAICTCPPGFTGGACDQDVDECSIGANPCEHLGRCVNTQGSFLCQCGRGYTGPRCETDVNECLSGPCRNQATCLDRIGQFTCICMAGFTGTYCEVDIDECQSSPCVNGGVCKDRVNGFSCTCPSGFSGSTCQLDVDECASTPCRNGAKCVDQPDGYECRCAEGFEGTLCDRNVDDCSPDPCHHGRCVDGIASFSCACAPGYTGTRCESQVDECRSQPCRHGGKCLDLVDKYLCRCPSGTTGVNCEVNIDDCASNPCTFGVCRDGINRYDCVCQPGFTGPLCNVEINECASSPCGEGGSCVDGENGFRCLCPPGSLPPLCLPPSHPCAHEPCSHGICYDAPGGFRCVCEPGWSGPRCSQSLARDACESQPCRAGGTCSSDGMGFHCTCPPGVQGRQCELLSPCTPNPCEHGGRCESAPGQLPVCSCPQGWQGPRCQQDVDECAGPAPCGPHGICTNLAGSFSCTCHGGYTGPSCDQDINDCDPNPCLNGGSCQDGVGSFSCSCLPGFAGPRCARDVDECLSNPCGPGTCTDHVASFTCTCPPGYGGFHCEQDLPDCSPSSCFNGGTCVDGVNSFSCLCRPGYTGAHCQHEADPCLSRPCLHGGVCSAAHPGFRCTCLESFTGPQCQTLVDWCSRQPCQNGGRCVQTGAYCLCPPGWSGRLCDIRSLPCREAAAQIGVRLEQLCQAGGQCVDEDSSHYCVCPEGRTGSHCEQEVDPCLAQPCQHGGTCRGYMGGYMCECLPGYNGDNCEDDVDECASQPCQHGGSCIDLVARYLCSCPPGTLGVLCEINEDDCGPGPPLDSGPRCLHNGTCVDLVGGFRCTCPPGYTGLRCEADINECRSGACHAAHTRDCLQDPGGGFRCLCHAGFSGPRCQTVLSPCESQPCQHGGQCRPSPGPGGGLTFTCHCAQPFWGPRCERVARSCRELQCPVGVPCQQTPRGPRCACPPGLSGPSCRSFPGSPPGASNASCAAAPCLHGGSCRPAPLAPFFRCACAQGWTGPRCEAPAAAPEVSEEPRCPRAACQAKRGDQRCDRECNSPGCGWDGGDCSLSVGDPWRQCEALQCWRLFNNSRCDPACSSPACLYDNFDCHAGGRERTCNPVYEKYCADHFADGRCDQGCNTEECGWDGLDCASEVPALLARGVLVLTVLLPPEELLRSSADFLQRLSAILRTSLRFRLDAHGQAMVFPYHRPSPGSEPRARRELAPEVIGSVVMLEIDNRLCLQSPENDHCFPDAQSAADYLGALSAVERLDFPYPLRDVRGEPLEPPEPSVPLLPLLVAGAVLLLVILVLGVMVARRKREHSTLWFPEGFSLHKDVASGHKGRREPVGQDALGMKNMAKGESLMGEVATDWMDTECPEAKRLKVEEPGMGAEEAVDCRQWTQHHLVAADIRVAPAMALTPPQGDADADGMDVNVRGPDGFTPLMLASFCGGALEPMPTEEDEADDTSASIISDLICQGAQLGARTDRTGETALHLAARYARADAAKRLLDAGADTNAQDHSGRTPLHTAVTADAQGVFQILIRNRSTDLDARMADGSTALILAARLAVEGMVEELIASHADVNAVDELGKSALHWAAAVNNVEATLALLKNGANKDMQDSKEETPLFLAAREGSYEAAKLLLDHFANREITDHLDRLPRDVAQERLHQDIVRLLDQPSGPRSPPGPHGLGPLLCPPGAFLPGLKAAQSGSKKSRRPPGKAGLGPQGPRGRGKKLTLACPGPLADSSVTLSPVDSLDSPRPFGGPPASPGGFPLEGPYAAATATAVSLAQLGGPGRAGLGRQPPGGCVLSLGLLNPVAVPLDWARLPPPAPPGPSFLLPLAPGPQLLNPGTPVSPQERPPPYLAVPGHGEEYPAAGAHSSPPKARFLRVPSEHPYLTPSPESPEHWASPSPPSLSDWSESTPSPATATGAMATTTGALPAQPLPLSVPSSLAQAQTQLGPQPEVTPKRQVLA
Sequence of Torsin-1A-interacting protein 2 (Homo sapiens) (Q8NFQ8 whole entry, looked up): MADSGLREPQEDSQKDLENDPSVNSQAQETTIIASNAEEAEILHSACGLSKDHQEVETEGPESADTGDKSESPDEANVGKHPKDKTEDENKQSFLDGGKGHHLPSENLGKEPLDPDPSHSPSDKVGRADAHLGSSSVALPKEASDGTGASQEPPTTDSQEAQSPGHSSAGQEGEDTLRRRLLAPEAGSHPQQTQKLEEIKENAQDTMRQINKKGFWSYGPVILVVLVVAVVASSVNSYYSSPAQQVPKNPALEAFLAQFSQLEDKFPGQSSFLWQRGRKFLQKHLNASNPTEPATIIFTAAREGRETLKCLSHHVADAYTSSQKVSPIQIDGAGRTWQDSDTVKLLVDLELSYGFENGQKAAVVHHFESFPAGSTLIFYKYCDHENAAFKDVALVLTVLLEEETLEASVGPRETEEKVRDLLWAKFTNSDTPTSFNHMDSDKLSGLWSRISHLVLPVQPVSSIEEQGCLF

`O=C1CCCC=C1C(O)CCOC(c1ccccc1)(c1ccccc1)c1ccccc1` (stereo not given): the composite z-score was -0.282 in [1]; 0.422 in [2]; -0.144 in test [3]; 0.0954 in test [4]; -0.0617 in [5]; -0.229 in [6]. Further, the composite z-score in test [7] is -0.132; in test [9], -0.405; in test [10], -0.069; in [11], -0.758; in [15] it was -0.626; in test [17] it was -0.186. The composite z-score in test [18] is 0.547; in test [19], 0.103; in test [20], -0.198. For the same compound, the z-score in test [8] is -0.0611 (inactive); in test [12], 0.162 (inactive); in [13] it was -1.92 (inactive); in [14] it was 1.55 (inactive); in test [16], -0.0634 (inactive).

As for `COC(=O)CC=C[C@@H](C)[C@@H](C=NO[C@H](C)c1cn([C@H](CO)Cc2ccccc2)nn1)NS(=O)(=O)c1ccc(C)cc1`, the composite z-score was -0.468 in test [1]; 2.12 in [2]; -0.165 in test [3]; -0.147 in test [4]; -0.303 in test [5]; -0.211 in test [6]. Also, the composite z-score was 0.0224 in [7]; 0.227 in test [9]; -0.251 in test [10]; 0.915 in test [11]; 0.786 in test [15]; -0.0407 in test [17]. Besides, the composite z-score in test [18] is 0.857; in test [19] it was -0.0329; in test [20], 0.168. Further, the z-score is -0.25 (inactive) in test [8]; -0.798 (inactive) in test [12]; 0.359 (inactive) in test [13]; -0.824 (inactive) in test [14]; -0.297 (inactive) in [16].

Consider `CC(C)CON=C1[C@H]2CCn3c(=O)n(Cc4cc5c(cc4Cl)OCO5)c(=O)n3[C@H]2[C@H](O)[C@@H]2O[C@H]12`, for which the composite z-score in test [1] was -0.293; in test [2], 0.493; in test [3], -0.079; in test [4], 0.258; in test [5] it was 0.394; in test [6] it was 0.142. In addition, the composite z-score in test [7] was 0.497; in test [9], 0.0082; in test [10], 0.235; in test [11], -0.149; in test [15], 0.299; in test [17], -0.0936. The results for the composite z-score in test [18], in test [19] and in test [20] were 0.607, 0.573 and -0.0139, respectively. The z-score in test [8] was 0.354 (inactive); in test [12], 0.534 (inactive); in test [13] it was -0.129 (inactive); in test [14], 0.296 (inactive); in test [16] it was 0.0007 (inactive).

For the compound `CO[C@H]1COC(=O)CC=C[C@H](C)COC(=O)[C@@H](C)NC(=O)CC=C[C@@H]1C`, the composite z-score in [1] was -0.512; in test [2], 1.94; in test [3], -0.0996; in [4], 0.231; in [5], -0.0457; in test [6], -0.79. Moreover, the composite z-score is 0.219 in test [7]; -0.214 in test [9]; 0.0794 in test [10]; 1.53 in test [11]; -1.13 in test [15]; -0.289 in [17]. The composite z-score is 1.88 in test [18], -0.222 in test [19] and -0.0606 in [20]. Besides, the z-score in test [8] was 0.464 (inactive); in test [12] it was -0.78 (inactive); in test [13], -0.809 (inactive); in test [14], -1.18 (inactive); in test [16] it was 0.0007 (inactive).

Turning to `CCOC(=O)[C@H](Cc1ccccc1)NC(=O)CCC1CC(OC(=O)NCc2ccc3c(c2)OCO3)CC2(CCCC(COC(=O)NCCC(C)C)O2)O1` (stereo not given in full), the composite z-score was -0.545 in test [1]; 0.107 in [2]; -0.0193 in [3]; 0.755 in test [4]; 0.523 in [5]; 1.41 in [6]. In addition, the composite z-score in test [7] is 1.06; in [9], 0.169; in [10], 0.268; in test [11], 1.54; in test [15], 1.95; in test [17], 0.0224. In addition, the composite z-score was 0.614 in test [18], 0.671 in [19] and -0.068 in test [20]. Besides, the z-score in test [8] is 0.548 (inactive); in [12] it was 0.648 (inactive); in test [13], -0.29 (inactive); in test [14], -0.2 (inactive); in test [16], -0.167 (inactive).
